Laboratory results taken from PubChem BioAssay (NCI).
The panel holds about 79,000 compounds, 15% with a hit somewhere; the sample as a whole holds those more often. Rule as the data show it: active = growth inhibition above about 70%; inactive = the rest.

Columns and labels:
[1] = NCI Yeast Anticancer Drug Screen. Data for the rad50 strain (AID 155);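 also: 0% = growth of vehicle-only cultures of the same strain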; conditions: S. cerevisiae rad50 strain growth inhibition; at 50.0 µM; hits give high values
Outline: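 Yeast carrying a defined DNA repair defect were exposed to test compounds, and growth was compared with vehicle-treated controls to give percent inhibition.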

[2] = NCI Yeast Anticancer Drug Screen. Data for the mec2-1 strain (AID 157); conditions: S. cerevisiae mec2-1 strain, at 50.0 µM, hits give high values
Outline: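 Using mec2-1 yeast: add compound, measure growth, express inhibition versus vehicle-treated cultures.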

[3] = NCI Yeast Anticancer Drug Screen. Data for the sgs1 mgt1 strain (AID 161);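 also: 0% = growth of cultures given vehicle only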; conditions: S. cerevisiae sgs1 mgt1 strain, at 50.0 µM, hits give high values
Outline: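 Yeast cells carrying a defined DNA-repair defect were exposed to test compounds. Growth inhibition was measured relative to vehicle-treated controls.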

[4] = NCI Yeast Anticancer Drug Screen. Data for the cln2 rad14 strain (AID 165);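 also: 0% = growth equal to vehicle treated cultures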; conditions: S. cerevisiae cln2 rad14 strain, at 50.0 µM, hits give high values
Outline: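 Yeast strain cln2 rad14, bearing defects in cell cycle control and DNA repair, serves as the test system; values reflect growth inhibition compared with vehicle.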

[5] = NCI Yeast Anticancer Drug Screen. Data for the bub3 strain (AID 167); conditions: S. cerevisiae bub3 mutant strain, at 50.0 µM, hits give high values
Outline: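 Compounds were applied to a genetically altered yeast strain carrying a cell-cycle control defect. Growth inhibition was scored against vehicle-treated controls.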

[6] = NCI Yeast Anticancer Drug Screen. Data for the mlh1 rad18 strain (AID 175); conditions: S. cerevisiae mlh1 rad18 strain growth inhibition; at 50.0 µM; hits give high values
Outline: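 Steps: expose repair-defective yeast to compound; measure growth; express inhibition against vehicle-treated controls.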

Measured: growth inhibition

CSC1(C)C(=O)Nc2cc(C(F)(F)F)ccc21 (stereo not drawn)
inactive: [1] 17.6% | [2] 1.5% | [3] 1.65% | [4] 17.4% | [5] 2% | [6] 3.4%

CCCCN(CCCC)C1(c2ccccc2)OC(c2ccccc2)=CC1=O (stereo not drawn)
inactive: [1] 1.45% | [2] 5.75% | [3] -0.55% | [4] -10.5% | [5] 2.8% | [6] 20.6%

CCOC(=O)/C(=N/Nc1ccc(C)cc1)N1C(=S)C=C(C)NN(C)C1=S
inactive: [1] -34.3% | [2] 4% | [3] -31.1% | [4] -13.3% | [5] -19.7% | [6] -30.9%

CN(CC(=O)c1ccc(Cl)cc1)Cc1cccc2ccccc12
inactive: [1] 18.2% | [2] -5.8% | [3] 51.4% | [4] 11.7% | [5] 22.9% | [6] 38.8%

O=C1c2ccccc2S(=O)N1OCc1ccccc1 (stereo not drawn)
inactive: [1] -0.85% | [2] 0.75% | [3] 15.4% | [4] -16.6% | [5] 0.95% | [6] 9.6%

CCOC(=O)/C=C/C(=O)OCC
inactive: [1] -2.15% | [2] -0.2% | [3] -4.8% | [4] -2.55% | [5] 6.65% | [6] -2.65%

CNC(=O)SC1=NS(=O)(=O)c2ccc(Cl)cc2N1
inactive: [1] 18.6% | [2] 19.5% | [3] 33.4% | [4] 23.1% | [5] 17.6% | [6] 42.5%

CSCCC(NC(=O)CCCOc1ccc(Cl)cc1C)C(=O)O (stereo not drawn)
inactive: [1] 1.8% | [2] -12% | [3] 3.85% | [4] -29.9% | [5] -0.9% | [6] -5.25%

O=C(O)c1cc(Cl)c(Cl)s1
inactive: [1] 13.2% | [2] -20.1% | [3] 16.7% | [4] -68.9% | [5] -18.3% | [6] -1.9%

COc1cc(C=Nc2ccc(Cl)cc2)ccc1O
inactive: [1] -35.9% | [2] -25.9% | [3] -19.1% | [4] -20.6% | [5] -24.9% | [6] -43.3%

CCOC(=O)c1c(/N=C/c2cc(Br)ccc2O)sc2c1CCCC2
inactive: [1] 11.7% | [2] -7.8% | [3] 0.4% | [4] 12.9% | [5] -1.4% | [6] 10.7%

CCOC(=O)CNC(=O)C(CC(C)C)NC(=O)OCc1ccccc1 (stereo not drawn)
inactive: [1] 6.7% | [2] 7.9% | [3] 28.8% | [4] 5.25% | [5] 2.8% | [6] -11%

Cn1cc(S(C)=O)c(=O)c2ccccc21 (stereo not drawn)
inactive: [1] 2.65% | [2] -1.6% | [3] -5.6% | [4] -13.9% | [5] 8.3% | [6] -2.35%

COC(=O)C(Cc1ccccc1)NC(=O)C1CSC(C)(C)N1C=O (stereo not drawn)
inactive: [1] 3.25% | [2] 16.4% | [3] 21.6% | [4] 3.05% | [5] 22.8% | [6] -20.4%

Nc1nc2c(-c3ccc([N+](=O)[O-])cc3)nnn2c2ccccc12
inactive: [1] 12.7% | [2] 5.5% | [3] 37% | [4] 9.7% | [5] 22.2% | [6] 25.3%

CC(C)OC(=O)C1=C(C(=O)OC(C)C)CCCC1
inactive: [1] 4.8% | [2] 21.6% | [3] 4.4% | [4] 13.2% | [5] 3.1% | [6] 13.7%

CC(=O)OCC(C)CCC(C)COC(C)=O (stereo not drawn)
inactive: [1] -22.2% | [2] -9.4% | [3] -21.8% | [4] -11.4% | [5] 0.45% | [6] -31.6%

CCCCN(CCCC)CC1OCCO1
inactive: [1] -6.35% | [2] -0.5% | [3] -2.45% | [4] -16.6% | [5] 2.7% | [6] -2.6%

NC(=O)C1C[C@@H](O)CN1C(=O)c1ccc2c(c1)OCO2 (stereo partly drawn)
inactive: [1] -11.6% | [2] -9.8% | [3] -24.6% | [4] 6.5% | [5] 3.05% | [6] 1.25%

O=S=Nc1ccc([N+](=O)[O-])cc1Cl
inactive: [1] 5.7% | [2] -1.15% | [3] -2.9% | [4] -33.6% | [5] 10.7% | [6] 16.6%

CNCc1cccs1
inactive: [1] -26.8% | [2] -9.7% | [3] -27.8% | [4] -40.3% | [5] -17.6% | [6] -10.4%

CC(C)(C)NC(=O)NCc1ccc(Cl)cc1
inactive: [1] -0.5% | [2] -16.1% | [3] -12.1% | [4] -29.6% | [5] 1% | [6] -9.8%

CCOc1ccc(N2C(=O)C(=O)C(C#N)(c3nc4ccccc4o3)C(=O)C2=O)cc1
inactive: [1] 9.25% | [2] 33.7% | [3] 5.95% | [4] 6% | [5] -0.7% | [6] 15.2%

CCCCCOCC(O)CNCCNCC(O)COCCCCC (stereo not drawn)
inactive: [1] 8% | [2] 0% | [3] 14.3% | [4] -55.6% | [5] -23.2% | [6] 0%

CCN(CC)CCCC(C)Nc1ccnc2c(Cl)cccc12 (stereo not drawn)
inactive: [1] 15.7% | [2] 14.3% | [3] 22.4% | [4] 22.6% | [5] 5.2% | [6] 2.4%

CCOC(=O)C1OC1(C)CC (stereo not drawn)
inactive: [1] 4.1% | [2] 1% | [3] 10.3% | [4] -5.85% | [5] -5.25% | [6] -21.4%

NC(Cc1ccccc1F)C(=O)O (stereo not drawn)
inactive: [1] 5.95% | [2] -18.6% | [3] 5.4% | [4] 13.6% | [5] 4.9% | [6] 11.2%

Cc1ccc2nnc(C)n2c1
inactive: [1] 10.7% | [2] 1.95% | [3] 1.85% | [4] 19.2% | [5] 24.9% | [6] -4.4%

OCc1c(CO)c(C(F)(F)F)n2c1CCC2
inactive: [1] 9.9% | [2] -4.1% | [3] 9.15% | [4] -14.3% | [5] 9.65% | [6] 2.55%

CCC1CN2N=Cc3ccccc3C2=N1 (stereo not drawn)
inactive: [1] -13.7% | [2] 5.35% | [3] -5% | [4] -43.5% | [5] -22.7% | [6] -15.8%

CC(C)CC(CC(C)C)NCC(C)OC(=O)c1ccc(N(C)C)cc1 (stereo not drawn)
inactive: [1] 57.5% | [2] -4.2% | [3] 20.2% | [4] -7.55% | [5] 2.6% | [6] 1.3%

CC(=O)N1CCC(=O)c2ccccc21
inactive: [1] 11.3% | [2] 14.3% | [3] -1.8% | [4] 6.1% | [5] -24.3% | [6] -5.35%

Ic1ccccc1
inactive: [1] -0.9% | [2] 7.25% | [3] -41.4% | [4] -9.35% | [5] -45.8% | [6] -65.7%

Nc1nc2c(N)cc(C(F)(F)F)cc2nc1-c1ccccc1
inactive: [1] -38.2% | [2] -17.2% | [3] -1.9% | [4] 7.95% | [5] -6.25% | [6] -12.4%

Cc1c(C(C)C(=O)O)c2ccccc2n1C (stereo not drawn)
inactive: [1] 39% | [2] 12.9% | [3] 31.9% | [4] 33.1% | [5] 56.8% | [6] 45.1%

NC(=O)N/N=C(\CC1OC(=O)c2ccccc21)c1ccc([N+](=O)[O-])cc1 (stereo not drawn)
inactive: [1] 5.4% | [2] 3.85% | [3] -17.6% | [4] 3.85% | [5] -23.9% | [6] 0%

CCN(CC)C(=O)CNC(=O)c1c2nc3c(C(=O)NCC(=O)N(CC)CC)ccc(C)c3oc-2c(C)c(=O)c1N
inactive: [1] 16.9% | [2] 33.9% | [3] 8.95% | [4] 32.9% | [5] 10.9% | [6] 30.6%

O=C(OC1C#CCSCC#C/C=C\1)c1ccc2c(c1)C(=O)c1ccccc1C2=O (stereo not drawn)
inactive: [1] -0.05% | [2] -34% | [3] -53.2% | [4] -37% | [5] -16.9% | [6] -61.6%
